From PubChem BioAssay AID1851 (National Center for Advancing Translational Sciences (NCATS), 2009) come the findings set out here.

Several values for one entry are separate records, joined by “and”; a condition that tells them apart may be missing. Equal values may be shown once. Screen size: about 16,000 compounds; about 5,800 (36%) were called active. Not shown: some 23% with an inconclusive outcome. This is one part of the list. A number with no mark means an inactive call. Calls follow the shape of the dose curve; as a rule, active = well fitted curve in the direction sought with a large enough effect; inconclusive = small, poorly fitted or top-dose-only effect, or effect the other way; inactive = no such curve, though single readings can be large or run the other way.
% is scaled to controls: 0 for no effect and ±100 for the full control effect.

This assay deals with Cytochrome P450 2C19 (Homo sapiens) (UniProt P33261). The assay can be described thus: Cytochrome panel assay with activity outcomes. Conditions: recombinant CYP, pro-luciferin dealkylation, luminescence, p450-cyp2c19; series mostly up to 57.1 µM.
Sequence of Cytochrome P450 2C19 (Homo sapiens) (P33261 whole entry, looked up): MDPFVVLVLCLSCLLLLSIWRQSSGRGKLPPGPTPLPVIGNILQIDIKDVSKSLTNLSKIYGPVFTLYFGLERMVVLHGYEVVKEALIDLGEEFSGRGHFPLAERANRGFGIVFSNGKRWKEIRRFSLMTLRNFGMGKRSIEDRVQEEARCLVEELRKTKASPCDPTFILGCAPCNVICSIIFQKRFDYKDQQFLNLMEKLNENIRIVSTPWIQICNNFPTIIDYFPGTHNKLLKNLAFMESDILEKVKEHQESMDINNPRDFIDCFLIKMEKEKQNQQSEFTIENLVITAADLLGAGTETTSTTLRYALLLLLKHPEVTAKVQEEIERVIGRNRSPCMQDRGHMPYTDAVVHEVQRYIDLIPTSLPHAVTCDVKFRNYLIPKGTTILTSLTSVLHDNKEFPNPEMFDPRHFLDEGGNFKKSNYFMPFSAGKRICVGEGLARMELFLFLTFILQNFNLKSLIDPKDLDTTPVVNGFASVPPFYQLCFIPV
Broadly, the AC50 is the midpoint of the concentration-response curve, whichever way the signal moves. In the case of `NCCCCCc1nnc(SCc2ccc(Cl)cc2Cl)o1`, the AC50 was 5.62 µM (active). Consider `Cc1nn2c(NCC(C)C)c3c(nc2c1-c1ccccc1)CCC3`, for which the AC50 entry is “inactive”. In the case of `CCCCN=c1sc(C(=O)OC)cc(=O)n1CCCC`, the AC50 is 2.24 µM (active). Regarding `COc1ccc(C(=O)N2CCC3(CC2)CN(C(=O)Nc2ccccc2)C3)cc1`, the AC50 entry is “inactive”. Same read-out and setting: then `CC(C)(C)C(=O)OCOC(=O)[C@@H]1N2C(=O)[C@@H](NC(=O)[C@H](N)c3ccccc3)[C@H]2SC1(C)C`, with “inactive”. The same measure, in the same setting: then `COC(=O)[C@@]1(Cc2ccccc2)[C@H]2c3cc(C(=O)N4CCCC4)n(C)c3C[C@H]2CN1C(=O)c1ccccc1`, with 3.98 µM (active); and `Cc1cc(C(=O)N[C@H](c2ccccc2)[C@@]2(C)C[C@@H]2[C@@H](C)C(=O)Nc2ccc3ccccc3c2)n(C)n1`, with 15.8 µM (active). `Cc1nc2cnc(N(C)C)nc2n(-c2ccccc2)c1=O`: the AC50 result is “inactive”. With `O=c1c2c(-c3cccs3)csc2[nH]c(=S)n1-c1ccccc1`, the AC50 was 10 µM (active). Turning to `C=C(C)COc1ccc(-c2n[nH]c(C)c2-c2ccc(OC)cc2)c(O)c1`, the concentration at half-maximal activity (AC50) was 2.24 µM (active). With `CN1CCN(c2ncc3nc(-c4cn(C)c5ccccc45)c(=O)n(CCc4ccccc4)c3n2)CC1`, the AC50 result is “inactive”.

With `Cc1nc2cnc(Oc3ccccc3)nc2n(-c2ccccc2)c1=O`, the AC50 result was “inactive”. As to `CN(C)Cc1ccccc1-c1cncnc1NCc1cccs1`, the AC50 entry was “inactive”. On to `O=C(NCc1ccco1)c1ccc2c(=O)n(-c3ccccc3)c(=S)[nH]c2c1`, for which the AC50 entry was “inactive”. Still for that read-out and setting: then `COc1cccc(-c2ccc3ncnc(N(C)C)c3c2)c1`, with 3.16 µM (active). For the molecule `CCOC(=O)CCN1C(=O)[C@H]2[C@H]3[C@H](O)[C@H](O)C/C(=N/OC/C=C(\C)CCC=C(C)C)[C@H]3CC[C@@H]2C1=O`, the activity, negative = inhibition was 12.1% [at 11.4 µM]. In the case of `O=C(c1cnccn1)N1CCC[C@@]2(CCN(Cc3cc(C(F)(F)F)cc(C(F)(F)F)c3)C2)C1`, the AC50 entry was “inactive”. Turning to `COc1c(C)c2c(c(O)c1C/C=C(\C)CCC(=O)O)C(=O)OC2`, the AC50 entry is “inactive”. Consider `COc1ccc(-n2c(=O)c(-c3cccs3)nc3cnc(Nc4cccc(OC)c4)nc32)cc1`, for which the AC50 result is “inactive”. As for `COc1cccc(-c2cc(NCCc3c[nH]c4ccc(OC)cc34)ncn2)c1`, the AC50 was 0.501 µM (active). For `Nc1nc2c(c(=O)[nH]1)CN(CCCN1CCOCC1)CN2`, the activity, negative = inhibition is 24.4% [at 11.4 µM]. As for `COc1ccc(CCN2C(=O)C(O)=C(C(=O)c3ccco3)C2c2cccs2)cc1OC` (configuration not stated), the AC50 result is “inactive”. Take `CCCCCCCCCCCCCCCCCC(=O)O[C@H](CC(=O)O)C[N+](C)(C)C`: the AC50 entry was “inactive”. `C[C@@H]1c2cccc(O)c2C(O)=C2C(=O)[C@@]3(O)C(O)=C(C(N)=O)C(=O)[C@@H](N(C)C)[C@@H]3[C@@H](O)[C@@H]21`: the AC50 result was “inactive”.

As for `O=C1C[C@@H](O)[C@@H](O)[C@H]2[C@@H]3C(=O)N(Cc4ccc5c(c4)OCO5)C(=O)[C@@H]3CC[C@H]12`, the activity, negative = inhibition was 37.1% [at 11.4 µM] and -14% [at 11.4 µM].

Regarding `Cc1cc(C)c(C(N)=O)c(NC(=O)Nc2ccccc2)n1`, the AC50 result was “inactive”. Take `N#C/C(=C/N1CCOCC1)c1ccccc1`: the AC50 is 4.47 µM (active).

Consider `CCn1c(N2CCN(C(=O)Nc3ccc(F)cc3)CC2)nc2ccccc21`, for which the AC50 was 31.6 µM (active). Same read-out and setting: then `COc1cc(CC(=O)O)ccc1O`, with “inactive”. Same read-out and setting: then `CC(C)(C)c1nnc(NC(=O)c2cc(-c3ccccc3)nc3ccccc23)s1`, with 5.01 µM (active). As to `COc1ccc(S(=O)(=O)N2CC3CCCN3c3ccc(C(F)(F)F)cc32)cc1` (configuration not stated), the AC50 was 0.562 µM (active). `COc1ccc(N2C(N)=NC(N)=NC2(C)C)cc1`: the AC50 entry is “inactive”.

With `CN1CC[C@@]2(CCCN(C(=O)c3cccc(F)c3)C2)C1`, the AC50 result was “inactive”. In the case of `COc1cccc(-c2nccc(NCc3cccc(C)c3)n2)c1`, the AC50 was 6.31 µM (active).

Consider `COc1ccc(C(=O)N2CCC3(CCN(Cc4ccccc4OC)CC3)CC2)cc1`, for which the AC50 entry is “inactive”.

Turning to `CCOC(=O)c1[nH]c(C)c(C(=O)OCC(=O)N2c3ccccc3CC2C)c1C` (configuration not stated), the AC50 was 11.2 µM (active). Same read-out and setting: then `COCc1c(C(N)=O)nnn1-c1nonc1N`, with “inactive”.
